# A selection: hits, their analogues and other compounds. The true share with any hit is near 21%.
# DRD3 agonist: qHTS of D3 Dopamine Receptor Agonist: qHTS | D(3) dopamine receptor (Homo sapiens), P35462 | D3R DiscoveRx beta-arrestin cells, luminescence, 90 min | max activation, % | 410,000 compounds, 0.58% hits | AID 652048, 2013; in the data active means max activation above about 30%; further: 0% is about no effect
# Target sequence (P35462 whole entry, looked up): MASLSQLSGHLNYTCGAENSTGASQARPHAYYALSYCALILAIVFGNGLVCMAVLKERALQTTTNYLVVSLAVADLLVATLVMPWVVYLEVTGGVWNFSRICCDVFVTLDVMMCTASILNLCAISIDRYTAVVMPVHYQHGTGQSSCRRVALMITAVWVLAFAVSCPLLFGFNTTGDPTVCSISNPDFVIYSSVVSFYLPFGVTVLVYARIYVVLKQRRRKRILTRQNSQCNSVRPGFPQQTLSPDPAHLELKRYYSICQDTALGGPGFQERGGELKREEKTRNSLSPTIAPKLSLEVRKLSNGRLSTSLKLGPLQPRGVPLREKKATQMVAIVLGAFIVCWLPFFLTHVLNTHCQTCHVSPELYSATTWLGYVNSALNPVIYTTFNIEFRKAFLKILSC
#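 Agonist-mode cell screen: cells plated at 1500/well and incubated overnight at 37 °C, then exposed to library compounds for 90 min at 37 °C. Detection reagent was added for 30–60 min at room temperature, and luminescence was read.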
# DRD3 antagonist: qHTS of D3 Dopamine Receptor Antagonist: qHTS; D(3) dopamine receptor (Homo sapiens), P35462; D3R cells, DiscoveRx beta-arrestin luminescence, antagonist mode; hits give low values; max response, negative = inhibition, %; 360,000 compounds, 2.5% hits; in the data active means max response below about -50%; inconclusive means no clear call, values can overlap the other calls; further: on the % scale 0 is the no-effect control and ±100 the full control effect
#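 Cells plated overnight at 1500 cells/well, then exposed to library compounds with dopamine controls for 90 minutes at 37 degrees C. DiscoveRx reagent added for 30–60 minutes at room temperature; luminescence read, quantitative HTS format.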
# TDP1 cell CPT: qHTS for Inhibitors of human tyrosyl-DNA phosphodiesterase 1 (TDP1): qHTS in cells in presence of CPT. AID 686979, 2013. Potency, µM (titrated, usually from 46.2 µM), for inactives: at the top dose activity change, negative = growth inhibition, actives largely listed as inhibitors. 420,000 compounds, 12% hits. chicken DT40 Tdp1-/-;hTDP1 cells + 20 nM CPT, ATP luminescence, 48 h; further: potency means the concentration at half of the fitted maximal effect; on the % scale 0 is the no-effect control and ±100 the full control effect; nearly all actives have a fitted effect of over 55% in size
#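 Chicken DT40 Tdp1-/- cells stably complemented with human TDP1 were seeded at 400 cells/well in medium containing 20 nM camptothecin, exposed to pin-transferred compounds, and grown at 37 °C for at least 48 hr. Viability was read as ATP luminescence.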
# IL-1B inflam inh: qHTS for Inhibitors of Inflammasome Signaling: IL-1-beta AlphaLISA Primary Screen; THP-1 LPS/ATP IL-1B secretion, AlphaLISA, 16 h; hits give low values; activity change, % at 57.5 µM; 360,000 compounds, 4.7% hits; in the data active means activity change below about -50%; inconclusive means mostly about -30% to -49%; further: on the % scale 0 is the no-effect control and ±100 the full control effect
#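 Secreted IL-1B measured by AlphaLISA bead assay after 16 h compound exposure of THP-1 cells; compounds (final up to 57.5 uM) added 1 h before LPS (250 ng/mL) and ATP (1.25 mM) stimulation; lower signal means less secretion.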
# TDP1 cell noCPT: qHTS for Inhibitors of human tyrosyl-DNA phosphodiesterase 1 (TDP1): qHTS in cells in absence of CPT. DT40 Tdp1-/- hTDP1 cells, no CPT, ATP luminescence, 48 h. Potency, µM (doses to about 46.2 µM), for inactives: at the top dose activity change, negative = growth inhibition, most hits filed as inhibitors. 420,000 compounds, 15% hits; further: potency means the concentration at half of the fitted maximal effect; on the % scale 0 is the no-effect control and ±100 the full control effect; nearly all actives have a fitted effect of over 55% in size
#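 A cellular qHTS used chicken DT40 cells lacking endogenous Tdp1 but carrying stably transfected human TDP1. Compounds were applied without camptothecin, and cell growth kinetics were judged by ATP-dependent luminescence after ≥48 hr.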
# ClpP mod: qHTS Assay for Activators of ClpP | purified B. subtilis ClpP, FRET peptide cleavage, 20 min | Potency, µM (series often up to 57.5 µM), for the others: at the highest dose activity change, negative = active | AID 651965, 2013 | ATP-dependent Clp protease proteolytic subunit (Bacillus subtilis (strain 168)), P80244 | 340,000 compounds, 1.9% hits; active means well fitted falling curve with a large enough effect; inconclusive means small, poorly fitted or top-dose-only effect; inactive means no such curve, though single readings can be large or run the other way; further: potency means the concentration at half of the fitted maximal effect; the source files actives as falling curves though it sought activators and does not explain the sign; nearly all actives have a fitted effect of over 65% in size
# Target sequence (P80244 whole entry, looked up): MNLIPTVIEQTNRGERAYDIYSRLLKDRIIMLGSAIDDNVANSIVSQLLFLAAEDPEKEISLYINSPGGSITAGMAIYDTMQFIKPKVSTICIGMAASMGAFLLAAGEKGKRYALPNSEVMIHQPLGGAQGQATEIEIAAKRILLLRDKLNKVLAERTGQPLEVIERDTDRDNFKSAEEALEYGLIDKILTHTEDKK
#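 ClpP 10 microg/mL final, pH 8 Tris/KCl buffer with BSA, glycerol, Tween-20; compound pinned in; FRET-FV substrate; RT 20 min; Ex320/Em430; ΔFRET vs ADEP 5.8 microM, DMSO, no enzyme.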
# * = called active by the depositor; i = inactive; ? = inconclusive; . = no result given. Unless noted, the call rests on the fitted dose curve; in most records, active means well fitted inhibition curve with a large enough effect; inconclusive means small, poorly fitted or top-dose-only effect; inactive means flat fitted curve, though single readings scatter.
SMILES,DRD3 agonist,DRD3 antagonist,TDP1 cell CPT,IL-1B inflam inh,TDP1 cell noCPT,ClpP mod
CCOc1ccc(C(=O)Nc2cc3c(cc2N2CCCC2)n(CC)c(=O)n3CC)cc1OCC,5.5,8.2,?,15.0,?,-18.8%
CSc1ccc(CN2CCCN(C)CC2)cc1,-17.9,-15.1,-7.4%,-11.4,-1.7%,0.7%
CCOC(=O)c1c(S(=O)(=O)NCC(=O)N(C)c2ccc(C)cc2)c(C)n(C)c1C,-1.7,.,-26.2%,.,-14.3%,-0.4%
Cc1ccc(C)c(CC(=O)N2CCCC(c3cc(C(=O)NCc4cccnc4)no3)C2)c1 (centres undefined),-7.3,0.0,?,2.8,14.6µM*,-0.9%
COC(=O)c1ccc(CNC(=O)CNc2cc(C(F)(F)F)ccc2N2CCOCC2)cc1,-8.6,-56.6*,-6.6%,-9.7,-20.6%,-3.2%
COC(=O)[C@]12CCCCC=C1N(Cc1ccco1)C(=O)[C@H](CC(=O)NCc1ccc(OC)c(OC)c1)C2,6.5,5.7,?,1.7,?,-1.7%
CC1(C)CCc2cc(-c3ccnc(=S)[nH]3)ccc2O1,11.9,-14.6,?,6.2,?,.
CCN(CC)S(=O)(=O)c1ccc(C(=O)Nc2nc3ccc(Cl)cc3s2)cc1,7.5,.,?,.,?,-0.1%
COc1ccc(-c2noc(-c3ccccc3C(=O)Nc3cccc(OC)c3)n2)cc1,-4.2,-6.9,?,-8.8,16.4µM*,10.2%
CCOc1ccc(Cl)cc1-c1cc(C(=O)NCc2cc(C(F)(F)F)cc(C(F)(F)F)c2)[nH]n1,-0.4,0.6,23.1µM*,0.0,?,-13.5%
CCN1CCN(S(=O)(=O)c2ccc(Cl)c(C(=O)Nc3cc(Cl)ccc3N3CCOCC3)c2)CC1,0.2,-15.1,?,-62.2*,?,-0.4%
CCCCCn1c(NCc2ccco2)nc2ccccc21,5.2,0.6,-6.3%,-24.8,?,-1.6%
Cc1cc(F)ccc1NC(=O)CN1C(=O)CCc2cc(S(=O)(=O)N3CCOCC3)ccc21,8.1,.,6.5%,.,3.5%,-0.4%
Cc1c(Cl)cccc1N/C(SCC(=O)N1CCCCCC1)=C(/C#N)c1nc2ccccc2s1,1.5,4.2,11.6µM*,-93.5*,11.6µM*,-1.8%
N=c1n(CCCOc2ccc(Br)cc2)c2ccccc2n1CC(N)=O,-18.7,-22.5,18.4µM*,-14.2,16.4µM*,1.4%
Cc1ccccc1NC(=O)CSc1nc2c(oc3ccccc32)c(=O)n1-c1ccccc1F,2.3,.,?,.,23.1µM*,-6.1%
CC(=O)Nc1ccc(S(=O)(=O)N[C@@H](C)C(=O)OCC(=O)Nc2ccc3c(c2)OCCO3)cc1,-3.2,0.3,7.1%,13.7,6.7%,1.6%
O=C(c1ccc(F)cc1)N1CCN(C(=O)c2ccc([N+](=O)[O-])cc2)CC1,-3.6,8.9,-26.8%,-9.8,-4.7%,.
Oc1ccc(NC(=S)N=Nc2c(O)[nH]c3ccccc23)cc1,-2.4,0.1,?,-65.8*,?,.
COCCNC(=O)c1sc2ncccc2c1-n1c(C)ccc1C,-17.3,.,18.4µM*,.,?,-12.8%
Cc1ccc(NC(=O)CSc2ccccc2)cc1S(=O)(=O)N1CCOCC1,9.1,8.2,?,-1.3,?,0.5%
CCC(=O)N1CCCc2cc(S(=O)(=O)N3CCN(c4ccccn4)CC3)ccc21,0.4,6.9,?,-15.6,20.6µM*,?
COc1cc(NC(=O)C2=CC(c3ccc(F)cc3)=NS(=O)(=O)N2C)cc(OC)c1OC,-2.6,.,?,.,23.1µM*,0.5%
CCCCCC(=O)Nc1ccc(N2CCN(CC)CC2)c(Cl)c1,-30.6,?,35.5µM*,-7.0,?,-0.8%
Cc1cc(NC(=O)CN(c2cccc(C)c2C)S(=O)(=O)c2ccccc2)ccc1Br,3.0,.,18.4µM*,.,16.4µM*,-6.1%
SMILES,DRD3 agonist,DRD3 antagonist,TDP1 cell CPT,IL-1B inflam inh,TDP1 cell noCPT,ClpP mod
COc1ccc(CCC(C)NC2C3CC4CC(C3)CC2C4)cc1 (centres undefined),-60.0,-96.6*,?,?,?,-0.7%
Cc1cccc(NC(=S)N(Cc2cccs2)Cc2cc3cc(C)ccc3[nH]c2=O)c1,1.7,0.9,18.4µM*,10.6,20.6µM*,-10.9%
CC(C)(C)c1ccccc1NC(=O)N1CCNC(=O)C1CC(=O)Nc1ccc(F)cc1 (centres undefined),4.7,-4.7,11.1%,i,-14.1%,2.0%
CCOC(=O)C(=O)N=Nc1c(O)[nH]c2ccccc12,5.1,-16.7,-1.3%,18.9,-0.9%,22.4µM*
CCOCCCn1c(=S)[nH]c2cc(C(=O)N3CCN(C4CCCCC4)CC3)ccc2c1=O,3.9,5.8,23.1µM*,6.3,?,0.1%
CC(C)C[C@H](NC(=O)c1nc[nH]c1C(=O)NCCCCCNC(=O)OC(C)(C)C)C(=O)OCc1ccccc1,28.7,71.6,?,21.9,?,1.3%
CC1CCCCN1C(=O)CSc1nc(C2CC2)nc2c1cnn2-c1ccccc1 (centres undefined),1.0,40.4,?,-90.7*,?,-5.8%
COc1ccc(CCn2c(-n3nc(C)cc3C)nc3c2c(=O)[nH]c(=O)n3C)cc1,-12.8,-23.7,1.84µM*,48.6,1.64µM*,-2.1%
Nc1cc(Oc2cccnc2)cc([N+](=O)[O-])c1,2.8,-3.8,-20.4%,-1.5,?,.
CCc1ccccc1NC(=O)C1CCN(C(=O)c2ccc([N+](=O)[O-])cc2)CC1,-4.1,4.8,-1.9%,6.0,-23.8%,.
CCC1CCCCN1CC(O)Cn1c2ccccc2n2c(=O)cc(C)c(C#N)c12 (centres undefined),0.7,-4.6,17.3%,-17.3,-5.8%,28.2µM*
CCC(=O)N1CCCc2cc(S(=O)(=O)Nc3ccc(C)c(C)c3)ccc21,-3.4,.,23.1µM*,.,18.4µM*,-0.9%
Cc1c(C2CCN(CCc3ccccc3)CC2)noc1-c1ccc(Cl)cc1,.,.,11.6µM*,.,9.2µM*,.
Cn1c(/C(C#N)=C/c2ccc(C(F)(F)F)cc2)nc2ccccc21,8.5,.,20.6µM*,.,13µM*,-6.7%
COc1ccccc1-c1nc2cc3ccccc3cc2nc1-c1ccccc1OC,-2.5,17.8,?,-12.7,?,.
O=C(NCCN1CCC(n2c(=O)[nH]c3ccccc32)CC1)c1ccc(Cl)cc1,-15.3,-50.7*,3.66µM*,-11.3,9.2µM*,0.5%
COc1ccc(OC)c(-c2nnc3n(CCc4ccccc4)c(=O)c4ccccc4n23)c1,10.0,.,8.2µM*,.,16.4µM*,0.9%
COc1cc2c(cc1OC)CN(CC(=O)Nc1ccc(C)cc1)CC2,-39.9,?,-28.7%,0.0,-22.9%,-0.3%
Cc1noc(C)c1NC(=O)N(C)C[C@H]1Oc2c(NS(=O)(=O)c3cn(C)cn3)cccc2C(=O)N([C@H](C)CO)C[C@@H]1C,-3.6,-15.7,4.3%,0.0,5.6%,-18.8%
O=C(C[N+]12CCCc3cccc(c31)CCC2)c1ccc2ccccc2c1,.,.,5.01µM*,.,7.08µM*,-21.4%
O=C(O)c1cc2cccc(S(=O)(=O)N3CCCCC3)c2cc1O,30.1*,9.4,-0.3%,21.8,-3.9%,-0.4%
C[C@@H]1CN[C@@H](CCO)/C1=C\c1ccccc1,-10.8,-13.1,-2.8%,-3.5,-13.2%,1.4%
